Results on 24 molecules are retold here after PubChem BioAssay (NCATS).

Assay [1] is described as follows: Viability qHTS for spleen associated tyrosine kinase inhibitor (SYKi) naive MV4-11 cells (AID 1963823). Note: nearly all actives have a fitted effect of over 40% in size. Put shortly: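 Seeding of 500 SYKi-naive MV4-11 cells per well onto pre-dispensed compounds preceded a 72 hr incubation at 37 C. Luminescent CellTiter-Glo signal, read after 10 min at room temperature, reflected viable cells.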
Assay [2] can be described thus: Viability qHTS for spleen associated tyrosine kinase inhibitor (SYKi) drug resistant MV4-11 cells (AID 1963824). Note: nearly all actives have a fitted effect of over 35% in size. Put shortly:
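SYK-inhibitor-resistant MV4-11 AML cells were seeded at 500 per well onto compound and cultured 72 hours (37 °C, 5% CO2). CellTiter-Glo was then added, and after 10 min at room temperature, luminescence gave viability.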
For orientation: In qHTS, concentration-response curves come from the screen itself.

Assay [3] can be described thus: Cellular viability qHTS for adrenocortical cancer (ACC) cell line SW-13 (AID 1963989).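 For activity (max response): cells grown in serum-free medium with ITS supplement; % is set by controls: 0 for no effect and ±100 for the full control effect.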 Note: nearly all actives have a fitted effect of over 65% in size. Particulars: SW-13 ACC cells viability, CellTiter-Glo, 48 h; activity (max response): stronger effect = lower value. An outline of the steps:
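Viability was read as CellTiter-Glo luminescence after 48 h compound treatment (up to 46 uM final) of SW-13 cells grown serum-free; titration curves were fit with a four-parameter logistic model to give IC50 and efficacy.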

Assay [4] is described as follows: Cellular viability qHTS for adrenocortical cancer (ACC) cell line NCI-H295R (AID 1963990). Note: nearly all actives have a fitted effect of over 60% in size. Put shortly:
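CellTiter-Glo ATP luminescence, read 48 h after compound addition, measured viability of NCI-H295R adrenocortical cells grown serum-free with ITS. Final concentrations spanned up to 46 uM. Data normalized to DMSO and doxorubicin, fitted for IC50 and maximal response.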

Where “and” joins values, the source holds several entries; their conditions need not be identical. Equal entries are not always repeated. Records with an inconclusive call do not appear. A structure can be active in one record and inactive in another. Calls of active or inactive are those of the source. Calls come from the whole dose curve; as a rule, active = well fitted curve in the direction sought with a large enough effect; inconclusive = small, poorly fitted or top-dose-only effect, or another doubt; inactive = no such curve, though single readings can be large; an effect the other way counts as inactive or inconclusive.
Potency is the fitted concentration of half-maximal effect.

Consider `CC[C@@H](C)Nc1cc(C(=O)NC2CC3CC[C@@H](C2)N3c2ccc(C(=O)C3CC3)cn2)c(C)cc1C(N)=O` (stereo partly specified), for which the Potency was 13 nM (active) in assay [1], 0.0259 µM (active) in assay [2], 0.178 µM (active) in assay [3] and 0.355 µM (active) in assay [4].

For the molecule `CN1CC(=O)N2[C@H](c3ccc4c(c3)OCO4)c3[nH]c4ccccc4c3C[C@@H]2C1=O`, the Potency entry in assay [1], in assay [2] and in assay [4] was “inactive” throughout. Moreover, in assay [3], the activity (max response) was 17.1% (inactive) and 13.1% (inactive).

For `CC(=O)O[C@]1(C(C)=O)CC[C@H]2[C@@H]3C=C(C)C4=CC(=O)CC[C@]4(C)[C@H]3CC[C@@]21C`, the Potency result in assay [1] is “inactive and 16.6 µM (active)”; in assay [2], 14.8 µM (active). In addition, the activity (max response) in assay [3] was 8.88% (inactive) and -22.2% (inactive). The Potency result in assay [4] was “inactive”.

On to `COc1cc(OC)c(/C=C/S(=O)(=O)Cc2ccc(OC)c(NCC(=O)O)c2)c(OC)c1`, for which the Potency in assay [1] was 92 nM (active) and 105 nM (active); in assay [2], 51.7 nM (active) and 118 nM (active); in assay [3] it was 0.02 µM (active); in assay [4] it was 0.0224 µM (active).

`Cc1ccc(S(=O)(=O)NC(=O)NN2CCCCCC2)cc1`: the Potency result in assay [1], in assay [2] and in assay [4] was “inactive” each time. In addition, in assay [3], the activity (max response) is -2.59% (inactive).

In the case of `CC(C)(O)c1ccccc1CC[C@@H](SCC1(CC(=O)O)CC1)c1cccc(/C=C/c2ccc3ccc(Cl)cc3n2)c1`, the Potency entry in assay [1], in assay [2] and in assay [4] was “inactive” in each case. Moreover, the activity (max response) in assay [3] was 11.5% (inactive).

As to `c1ccc2sc(SN3CCOCC3)nc2c1`, the Potency entry in assay [1], in assay [2] and in assay [4] was “inactive” each time. Further, the activity (max response) in assay [3] was 3.28% (inactive).

Turning to `O=C1[C@H](CC[C@H](O)c2ccc(F)cc2)[C@@H](c2ccc(O)cc2)N1c1ccc(F)cc1`, the Potency was 20.6 µM (active) and 20.9 µM (active) in assay [1]; 14.6 µM (active) and 20.9 µM (active) in assay [2]. Further, the activity (max response) in assay [3] was -3.67% (inactive) and -14.5% (inactive). Further, the Potency result in assay [4] was “inactive”.

Consider `CCNC(=O)Nc1ncc(-c2cc(-c3c(C)cc(OC)cc3C)nc(-c3cnccn3)n2)s1`, for which the Potency entry in assay [1], in assay [2] and in assay [4] was “inactive” throughout. For the same molecule, the activity (max response) in assay [3] was -7.82% (inactive).

As to `Cc1noc(C)c1-c1ccc(-c2cc(C(N)=O)c(NC(N)=O)s2)c(O[C@H]2CCNC2)c1`, the Potency was 2310 nM (active) in assay [1] and 3.26 µM (active) in assay [2]. The activity (max response) in assay [3] was -22.5% (inactive). In assay [4], the Potency result is “inactive”.

In the case of `CCN(CC)C(=O)/C(C#N)=C/c1cc(O)c(O)c([N+](=O)[O-])c1`, the Potency result in assay [1] and in assay [4] was “inactive” throughout. The Potency in assay [2] was 16.8 µM (active). For the same molecule, the activity (max response) in assay [3] is 3.46% (inactive).

On to `C[C@@H](O)[C@@H]1NC(=O)[C@H](CCCCN)NC(=O)[C@@H](Cc2c[nH]c3ccccc23)NC(=O)[C@H](Cc2ccccc2)NC(=O)[C@@H](NC(=O)[C@H](N)Cc2ccccc2)CSSC[C@@H](C(=O)N[C@H](CO)[C@@H](C)O)NC1=O`, for which the Potency entry in assay [1], in assay [2] and in assay [4] was “inactive” each time. Moreover, in assay [3], the activity (max response) is -1.31% (inactive).

Regarding `CC(C)n1nc(-c2cc3cc(O)ccc3[nH]2)c2c(N)ncnc21`, the Potency in assay [1] was 116 nM (active); in assay [2], 668 nM (active) and 291 nM (active); in assay [3] it was 5.8 µM (active) and 14.1 µM (active); in assay [4], 2.31 µM (active) and 10 µM (active).

As to `CC(C)Cc1ccc([C@@H](C)C(=O)NS(C)(=O)=O)cc1`, the Potency result in assay [1], in assay [2] and in assay [4] was “inactive” in each case. The activity (max response) in assay [3] was 5.6% (inactive).

For the molecule `N#Cc1ccc(COC[C@H]2O[C@@H](n3c(NCc4ccc(Cl)c(Cl)c4)nc4c(N)ncnc43)[C@H](O)[C@@H]2O)cc1`, the Potency in assay [1] is 4680 nM (active); in assay [2], 2.52 µM (active) and 3.32 µM (active); in assay [3], 25.1 µM (active). In addition, the Potency entry in assay [4] was “inactive”.

Take `C[C@H]1[C@H](O)O[C@@H]2O[C@@]3(C)CC[C@H]4[C@H](C)CC[C@@H]1[C@@]24OO3`: the Potency is 731 nM (active) in assay [1], 0.731 µM (active) in assay [2], 12.6 µM (active) in assay [3] and 3.55 µM (active) in assay [4].

For the molecule `O=C(OCCN1CCOCC1)c1cccnc1Nc1cccc(C(F)(F)F)c1`, the Potency entry in assay [1], in assay [2] and in assay [4] was “inactive” in each case. In addition, the activity (max response) in assay [3] was -11.8% (inactive).

Turning to `CCCCCCCCCCCCCCCC[N+](C)(C)CCN(Cc1ccc(OC)cc1)c1ncccn1`, the Potency in assay [1] was 2660 nM (active); in assay [2], 2.11 µM (active); in assay [3], 20.6 µM (active); in assay [4], 16.4 µM (active).

Regarding `CCN1CCCC(OC(=O)C(c2ccccc2)c2ccccc2)C1` (stereo unspecified), the Potency result in assay [1], in assay [2] and in assay [4] was “inactive” each time. The activity (max response) in assay [3] was -12.5% (inactive).

For the molecule `O=C1NCCN1CCN1CCC(c2cn(-c3ccc(F)cc3)c3ccc(Cl)cc23)CC1`, the Potency in assay [1] was 668 nM (active); in assay [2], 1.19 µM (active); in assay [3], 10.3 µM (active); in assay [4], 4.11 µM (active).

As to `CCO[C@@H]1OC(=O)C[C@@H]1NC(=O)[C@@H]1CCCN2C(=O)CC[C@H](NC(=O)c3nccc4ccccc34)C(=O)N12`, the Potency entry in assay [1], in assay [2] and in assay [4] was “inactive” in each case. Besides, the activity (max response) in assay [3] is -8.71% (inactive).

In the case of `CC(/C=C/[C@@H]1C[C@]1(C)c1ccc2c(c1)C(C)(C)CCC2(C)C)=C\C(=O)O`, the Potency in assay [1] is 66.1 nM (active); in assay [2], 0.468 µM (active). Also, in assay [3], the activity (max response) was -5.24% (inactive). The Potency entry in assay [4] was “inactive”.

Consider `COc1cc(-c2ccc(=O)[nH]n2)ccc1OC(F)F`, for which the Potency result in assay [1], in assay [2] and in assay [4] was “inactive” in each case. The activity (max response) in assay [3] was -6.02% (inactive).

With `NS(=O)(=O)c1cc2c(cc1C(F)(F)F)NC(Cc1ccccc1)NS2(=O)=O` (stereo unspecified), the Potency result in assay [1], in assay [2] and in assay [4] was “inactive” throughout. The activity (max response) in assay [3] was 1.49% (inactive).
